Values joined by “and” are separate entries in the source; they are usually repeats but may differ in a detail not shown here. Identical values can stand only once. Inconclusive results are not listed. Active and inactive are the calls of the source. Unless noted, the call rests on the fitted dose curve; in most records, active means well fitted curve in the direction sought with a large enough effect in the repeat runs; inconclusive means weak or mixed curves; inactive means no such curve, though single readings can be large; an effect the other way counts as inactive or inconclusive.

The values below come from PubChem BioAssay (Tox21).

Assay [1] can be described thus: qHTS assay to identify small molecule agonists of the peroxisome proliferator-activated receptor delta (PPARd) signaling pathway - cell viability counter screen (AID 743211). Further: nearly all actives have a fitted effect of over 55% in size. Further: potency means the concentration at half of the fitted maximal effect. The gist of the method:
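HEK293H PPARd-bla, 3000 cells/well; 5 h preincubation 37C/5% CO2; cpd in DMSO, 17 h 37C; B/G FRET substrate 2 h RT; CellTiter-Glo 30 min RT, luminescence.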

Assay [2] is described as follows: qHTS assay to identify small molecule antagonists of the peroxisome proliferator-activated receptor delta (PPARd) signaling pathway - cell viability counter screen (AID 743213). Further: nearly all actives have a fitted effect of over 50% in size. Further: potency means the concentration at half of the fitted maximal effect. The gist of the method:
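PPARd-bla HEK293H cells (3000/well) got compound plus 300 nM L165041 agonist for 17 h at 37 C. Viability in the same wells came from CellTiter-Glo luminescence after 30 min at room temperature.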

In assay [3] the target is Vitamin D3 receptor (Homo sapiens) (UniProt P11473). The assay is described as follows: qHTS assay to identify small molecule agonists of the vitamin D receptor (VDR) signaling pathway (AID 743222; calls by dose curve). The gist of the method:
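Tox21 cell reporter format: VDR-bla line, 16 h compound exposure in 5% CO2 at 37C, then fluorescence intensity after 2 h with LiveBLAzer B/G FRET substrate.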
(In general: Quantitative high-throughput screening tests each substance at several concentrations.)

Assay [4] in a line: qHTS assay to identify small molecule agonists of the vitamin D receptor (VDR) signaling pathway - cell viability counter screen (AID 743224). Further: nearly all actives have a fitted effect of over 50% in size. Further: potency means the concentration at half of the fitted maximal effect. The gist of the method: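 CellTiter-Glo viability readout on VDR-bla cells, measured after 16 h of compound treatment at 37C in the same wells.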
Assay [5] is described as follows: qHTS assay to identify small molecule antagonists of the vitamin D receptor (VDR) signaling pathway - cell viability counter screen (AID 743225). Further: nearly all actives have a fitted effect of over 50% in size. Further: potency means the concentration at half of the fitted maximal effect. The gist of the method: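 Read-out: CellTiter-Glo luminescence measured 30 min after reagent addition at room temperature. Cells were VDR-bla HEK 293T exposed 16 h at 37C, 5% CO2, to compound with 3 nM final calcitriol agonist.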

A short description of assay [6]: qHTS assay to identify small molecule agonists of the NFkB signaling pathway - cell viability counter screen (AID 1159515; calls by dose curve; further: nearly all actives have a fitted effect of over 55% in size; further: potency means the concentration at half of the fitted maximal effect). The gist of the method:
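Tox21 library compounds were tested for cytotoxicity against NFkB-bla ME-180 cells during a 5 hr exposure at 37 C. CellTiter-Glo luminescence served as the viability read-out.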

A short description of assay [7]: qHTS assay to identify small molecule agonists of the endoplasmic reticulum stress response signaling pathway - cell viability counter screen (AID 1159517; calls by dose curve; further: nearly all actives have a fitted effect of over 50% in size; further: potency means the concentration at half of the fitted maximal effect). The gist of the method: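 In parallel with the ESRE reporter read, cytotoxicity was scored by CellTiter-Glo luminescence (30 min, room temperature) on HeLa ESRE-bla cells dosed for 5 hr.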
Assay [8] is described as follows: qHTS assay to identify small molecule antagonists of the retinoid-related orphan receptor gamma (ROR-gamma) signaling pathway - cell viability counter screen (AID 1159520). Further: nearly all actives have a fitted effect of over 50% in size. Further: potency means the concentration at half of the fitted maximal effect. The gist of the method:
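Tet-on ROR gamma CHO cells were given compounds for 2 hr, then doxycycline hyclate at 1 uM final, and incubated 16 hr at 37 C. Viability was measured as ATP content by CellTiter-Glo luminescence.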

The target of assay [9] is Nuclear receptor ROR-gamma (Homo sapiens) (UniProt P51449). Briefly: qHTS assay to identify small molecule antagonists of the retinoid-related orphan receptor gamma (ROR-gamma) signaling pathway (AID 1159521; further: nearly all actives have a fitted effect of over 50% in size; further: potency means the concentration at half of the fitted maximal effect). The gist of the method:
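CHO Tet-on RORγ, RORE-luc reporter. Cpd 2 h pre-incubation, then dox hyclate 1 uM final, 16 h, 37 C/5% CO2. ONE-Glo luminescence; decrease = antagonist.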

Assay [10] in a line: qHTS assay to identify small molecule agonists of the AP-1 signaling pathway - cell viability counter screen (AID 1159525; calls by dose curve; further: nearly all actives have a fitted effect of over 55% in size; further: potency means the concentration at half of the fitted maximal effect). The gist of the method: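 Same-well cytotoxicity counter screen of the Tox21 10K library in ME-180 cells. The readout is ATP-dependent luminescence after 5 h compound treatment. Data are normalised to DMSO and tetra n-octyl ammonium bromide controls.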

Assay [11] is described as follows: qHTS assay to identify small molecule agonists of the farnesoid-X-receptor (FXR) signaling pathway - cell viability counter screen (AID 743218). Further: nearly all actives have a fitted effect of over 45% in size. Further: potency means the concentration at half of the fitted maximal effect. The gist of the method:
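Quantitative HTS counter screen measuring ATP-based viability via CellTiter-Glo luminescence in HEK 293T cells carrying a UAS-driven beta-lactamase reporter, after 16 h compound exposure at 37 C.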

Assay [12] can be described thus: qHTS assay to identify small molecule antagonists of the farnesoid-X-receptor (FXR) signaling pathway - cell viability counter screen (AID 743221; active means well fitted cell-killing curve with a large enough effect in the repeat runs, not every such curve was filed as active). The gist of the method:
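Luminescence from CellTiter-Glo measures cytotoxicity in GeneBLAzer FXR-UAS-bla HEK 293T cells. Cells were exposed to compounds with 50 uM chenodeoxycholic acid (final) for 16 h at 37 C, in wells also used for the reporter readout.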

Assay [13] in a line: qHTS assay to identify small molecule agonists of the AP-1 signaling pathway (AID 1159526; calls by dose curve).
Assay [14] has as its target Peroxisome proliferator-activated receptor delta (Homo sapiens) (UniProt Q03181). Briefly: qHTS assay to identify small molecule agonists of the peroxisome proliferator-activated receptor delta (PPARd) signaling pathway (AID 743212; calls by dose curve; further: potency means the concentration at half of the fitted maximal effect). The gist of the method:
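Tox21 library screened in GeneBLAzer PPARd UAS-bla HEK293H cells. After compound treatment at 37 C, a FRET-based beta-lactamase substrate was applied for 2 h and fluorescence recorded.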

Assay [15] deals with Bile acid receptor (Homo sapiens) (UniProt Q96RI1). Briefly: qHTS assay to identify small molecule antagonists of the farnesoid-X-receptor (FXR) signaling pathway (AID 743217; active means well fitted inhibition curve with a large enough effect in the signal ratio in the repeat runs, not every such curve was filed as active; the % refers to the signal ratio). The gist of the method: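 Test compounds are pin-transferred onto FXR-bla HEK 293T cells, then chenodeoxycholic acid is added at 50 uM final. After 16 h at 37 °C, LiveBLAzer B/G substrate is applied for 2 h at room temperature and fluorescence read.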
Bile acid receptor (Homo sapiens), sequence (Q96RI1 whole entry, looked up): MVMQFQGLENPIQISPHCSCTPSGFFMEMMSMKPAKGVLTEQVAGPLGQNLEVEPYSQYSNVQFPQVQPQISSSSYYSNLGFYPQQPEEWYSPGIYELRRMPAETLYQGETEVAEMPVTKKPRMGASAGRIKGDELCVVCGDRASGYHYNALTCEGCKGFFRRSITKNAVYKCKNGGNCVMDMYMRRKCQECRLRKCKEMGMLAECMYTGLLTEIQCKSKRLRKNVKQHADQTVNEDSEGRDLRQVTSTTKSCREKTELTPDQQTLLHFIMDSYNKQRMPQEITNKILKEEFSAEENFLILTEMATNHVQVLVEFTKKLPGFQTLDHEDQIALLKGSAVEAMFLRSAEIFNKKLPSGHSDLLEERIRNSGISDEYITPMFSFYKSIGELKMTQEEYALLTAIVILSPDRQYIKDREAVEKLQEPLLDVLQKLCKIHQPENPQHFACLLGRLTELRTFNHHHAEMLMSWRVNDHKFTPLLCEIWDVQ

For assay [16] the target is unchanged. The assay is described as follows: qHTS assay to identify small molecule agonists of the farnesoid-X-receptor (FXR) signaling pathway (AID 743220; active means well fitted activation curve with a large enough effect in the signal ratio in the repeat runs, not every such curve was filed as active; the % refers to the signal ratio). The gist of the method: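 FXR-UAS-bla HEK 293T cells carrying a UAS-driven beta-lactamase reporter were plated for 5 h at 37C/5% CO2, then exposed to DMSO-dissolved Tox21 10K compounds for 16 h at 37C. A LiveBLAzer B/G FRET substrate was loaded for 2 h at room temperature before fluorescence reading.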

For assay [17], the target named is Vitamin D3 receptor (Homo sapiens) (UniProt P11473). The assay is described as follows: qHTS assay to identify small molecule antagonists of the vitamin D receptor (VDR) signaling pathway (AID 743223; active means well fitted inhibition curve with a large enough effect in the signal ratio in the repeat runs, not every such curve was filed as active; the % refers to the signal ratio). The gist of the method:
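Antagonist mode uses 1alpha,25-dihydroxyvitamin D3 at 3 nM final as stimulus. VDR-bla cells receive compounds in DMSO, incubate 16 h at 37C, then a beta-lactamase FRET substrate for 2 h at room temperature before fluorescence measurement.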

For assay [18], the target named is Retinoic acid receptor RXR-alpha (Homo sapiens) (UniProt P19793). Briefly: qHTS assay to identify small molecule agonists of the RXR signaling pathway (AID 1159527; calls by dose curve; further: nearly all actives have a fitted effect of over 35% in size). The gist of the method:
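Read-out: beta-lactamase FRET ratio (405 nm excitation, 460 and 530 nm emission) after 2 hr substrate loading at room temperature. Cells were RXR-alpha-UAS-bla HEK 293T treated with compounds for 16 hr in 2% charcoal-stripped FBS medium.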

Vitamin D3 receptor (Homo sapiens), sequence (P11473 whole entry, looked up): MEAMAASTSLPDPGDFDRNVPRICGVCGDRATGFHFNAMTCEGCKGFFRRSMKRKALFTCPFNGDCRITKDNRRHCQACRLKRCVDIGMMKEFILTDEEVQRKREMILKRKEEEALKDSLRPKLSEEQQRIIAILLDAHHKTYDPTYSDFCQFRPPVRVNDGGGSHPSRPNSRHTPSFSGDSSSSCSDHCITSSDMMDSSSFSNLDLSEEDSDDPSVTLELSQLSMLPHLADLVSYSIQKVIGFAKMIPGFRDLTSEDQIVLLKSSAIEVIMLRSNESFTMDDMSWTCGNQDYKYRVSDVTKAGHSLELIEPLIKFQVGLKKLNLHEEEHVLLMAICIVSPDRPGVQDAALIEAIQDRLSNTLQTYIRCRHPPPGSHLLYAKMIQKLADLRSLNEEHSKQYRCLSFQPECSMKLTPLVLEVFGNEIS
Peroxisome proliferator-activated receptor delta (Homo sapiens), sequence (Q03181 whole entry, looked up): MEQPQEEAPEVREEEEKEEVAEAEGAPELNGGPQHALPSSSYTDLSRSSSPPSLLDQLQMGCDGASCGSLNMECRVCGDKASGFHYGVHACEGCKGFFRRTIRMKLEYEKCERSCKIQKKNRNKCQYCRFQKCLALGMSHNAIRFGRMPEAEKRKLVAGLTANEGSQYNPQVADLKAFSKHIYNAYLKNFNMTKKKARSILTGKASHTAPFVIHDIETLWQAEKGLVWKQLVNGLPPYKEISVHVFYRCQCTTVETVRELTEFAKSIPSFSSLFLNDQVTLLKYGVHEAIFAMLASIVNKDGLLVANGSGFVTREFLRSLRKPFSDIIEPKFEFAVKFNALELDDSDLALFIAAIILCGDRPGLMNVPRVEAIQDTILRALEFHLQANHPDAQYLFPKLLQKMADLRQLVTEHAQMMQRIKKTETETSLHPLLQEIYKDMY
Retinoic acid receptor RXR-alpha (Homo sapiens), sequence (P19793 whole entry, looked up): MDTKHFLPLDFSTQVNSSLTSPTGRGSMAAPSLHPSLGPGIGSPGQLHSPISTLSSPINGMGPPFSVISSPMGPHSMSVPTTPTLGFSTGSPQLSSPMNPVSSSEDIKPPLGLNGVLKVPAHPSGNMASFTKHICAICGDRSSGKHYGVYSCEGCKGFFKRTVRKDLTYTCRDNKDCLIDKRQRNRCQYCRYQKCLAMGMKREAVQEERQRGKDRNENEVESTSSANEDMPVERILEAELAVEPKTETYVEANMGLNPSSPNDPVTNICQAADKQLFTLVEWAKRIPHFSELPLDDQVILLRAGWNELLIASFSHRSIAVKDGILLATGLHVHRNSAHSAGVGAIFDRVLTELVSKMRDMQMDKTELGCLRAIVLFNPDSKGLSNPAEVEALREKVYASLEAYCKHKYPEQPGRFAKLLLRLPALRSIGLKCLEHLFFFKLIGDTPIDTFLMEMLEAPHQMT

On to `O=S1OCC2C(CO1)C1(Cl)C(Cl)=C(Cl)C2(Cl)C1(Cl)Cl` (stereo not drawn), for which the Potency in assay [1] is 24.5 µM (active); in [2], 54.9 µM (active); in assay [4] it was 38.9 µM (active); in assay [6], 55000 nM (active); in [7] it was 55 µM (active); in assay [8] it was 54500 nM (active). The Potency was 43.3 µM (active) and 61.1 µM (active) in assay [9]; 38.9 µM (active) and 48.9 µM (active) in assay [10]. Also, the Potency entry in assay [3] and in assay [5] was “inactive” in each case.
On to `c1ccc2c(c1)cc1ccc3cccc4ccc2c1c34`, for which the Potency entry in [1], in assay [4], in assay [6], in assay [7], in assay [8] and in assay [9] was “inactive” throughout. Further, the Potency entry in assay [10] is “inactive”.
On to `[O]=[Cr](=[O])([OH])[O][Cr](=[O])(=[O])[OH]`, for which the Potency is 22.1 µM (active) and 27.5 µM (active) in [1]; 7.83 µM (active) and 21.8 µM (active) in assay [2]; 27500 nM (active) in assay [11]; 19.7 µM (active) and 24.5 µM (active) in assay [12]; 17.5 µM (active) and 21.8 µM (active) in [4]; 19.7 µM (active) and 21.8 µM (active) in assay [5]. In addition, the Potency in assay [6] is 30800 nM (active); in assay [7] it was 22.1 µM (active) and 34.6 µM (active); in [9], 4.9 µM (active) and 4.32 µM (active); in [10], 24.8 µM (active). Also, the Potency result in [3] and in [13] was “inactive” each time.
As to `CC(=O)[O][Sn]([c]1ccccc1)([c]1ccccc1)[c]1ccccc1`, the Potency in assay [1] is 0.0977 µM (active); in [11], 97.7 nM (active); in assay [12], 0.138 µM (active); in [4] it was 0.0871 µM (active); in assay [5], 219 nM (active); in assay [6], 2450 nM (active). For the same molecule, the Potency in assay [7] is 13.8 µM (active); in assay [8], 96.9 nM (active); in assay [9], 24.3 nM (active); in assay [10] it was 3.89 µM (active).
For the molecule `[F][Sn]([c]1ccccc1)([c]1ccccc1)[c]1ccccc1`, the Potency in assay [1] was 0.871 µM (active); in assay [2], 0.977 µM (active); in assay [11], 977 nM (active); in assay [12] it was 1.55 µM (active); in assay [4], 0.49 µM (active); in [5], 692 nM (active). For the same molecule, the Potency in [6] was 7760 nM (active); in [7], 5.49 µM (active); in [8], 864 nM (active); in assay [9], 273 nM (active); in assay [10] it was 7.76 µM (active). Moreover, the Potency result in [3] is “inactive”.
On to `CC(=O)[O][Pb]([c]1ccccc1)([c]1ccccc1)[c]1ccccc1`, for which the Potency in [1] is 1.23 µM (active); in assay [2] it was 1.23 µM (active); in assay [11] it was 549 nM (active); in [12] it was 1.1 µM (active); in [4], 1.55 µM (active); in assay [5] it was 977 nM (active). Besides, the Potency was 871 nM (active) in assay [6]; 24.5 µM (active) in assay [7]; 770 nM (active) in assay [8]; 193 nM (active) in [9]; 15.5 µM (active) in [10].
With `CCC[CH2][Sn]([CH2]CCC)([CH2]CCC)[CH2]CCC`, the Potency was 43.6 µM (active) in [1]; 49000 nM (active) in [11]; 49000 nM (active) in assay [5]; 30900 nM (active) in [6]; 21.9 µM (active) in [7]; 21.9 µM (active) in [10].
Regarding `CCOP(=S)(OCC)Oc1cc(C)nc(N(CC)CC)n1`, the Potency result in assay [14], in assay [2], in assay [15], in [16], in assay [3] and in assay [17] was “inactive” in each case. Moreover, the Potency entry in assay [4], in assay [6], in assay [7], in assay [8], in [10] and in assay [18] was “inactive” each time.
For `Cc1ccc([N+](=O)[O-])[c]2c1[O][Hg]2`, the Potency in assay [1] is 1.88 µM (active); in assay [14] it was 29800 nM (active); in assay [2] it was 5.96 µM (active); in [12], 1.19 µM (active); in assay [5], 3010 nM (active); in assay [6], 6010 nM (active). For the same molecule, the Potency in assay [7] is 23.9 µM (active); in assay [8], 1190 nM (active); in assay [10] it was 6.01 µM (active).
With `Nc1nc(N)c(N)c(N)n1`, the Potency result in [11], in assay [17], in [4], in assay [5], in assay [6] and in assay [7] was “inactive” each time. For the same molecule, the Potency result in assay [9], in assay [10] and in assay [13] was “inactive” each time.
